From PubChem BioAssay (NCI)
Compounds without any hit were thinned out: in the full panel of roughly 83,000, 20% have a hit.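 48-hour exposure, single concentration, 96-well plates; percent growth endpoint where 0 means no net growth. Active: below 10.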 Unmarked numbers belong to inactive results. Activity calls are given as the source filed them.

system: DU-145 prostate; assay: NCI-60 one-dose screen, 48 h (100 = growth as untreated, 0 = no growth, -100 = all killed); conditions: 10 µM unless noted

Row | Compound | growth
1 | CC(=O)Nc1nc(C(=O)N2N=C(C)/C(=C/c3cccs3)C2=O)cs1 | 99.4%
2 | COc1ccc(-c2nnc(COc3ccc(NC(=O)Nc4ccc(Cl)c(C(F)(F)F)c4)cc3F)o2)cc1 | 13.2%
3 | COc1ccc(OC)c(NC(=O)c2cc(S(=O)(=O)N3CCc4ccccc43)ccc2OC)c1 | 84.9%
4 | CC(C)(C)c1cc(-c2nc3ccc(N4CCN(CCO)CC4)cc3[nH]2)cc(C(C)(C)C)c1O | 70.5%
5 | COc1cc2oc(-c3cccc(NC(=O)Nc4ccc5c(c4)OCO5)c3)cc(=O)c2c(OC)c1OC | 65.4%
6 | COc1ccc(NC(=O)/N=c2\oc3c(OC)cccc3cc2-c2cc3ccccc3[nH]2)cc1 | 69.3%
7 | CCN1C(=S)N(CC)C2Nn3c(s/c(=C4\C(=O)N(C)c5ccccc54)c3=O)=NC21 (stereo not drawn) | 34.6%
8 | COc1ccc(/C=C2\Oc3cc(OCCN4CCCC4)ccc3C2=O)c(OC)c1 | 90.8%
9 | COc1ccc(C2CC(c3cccs3)=NN2c2ccc(S(=O)(=O)NC(=O)NCc3cccc(OC)c3)cc2)cc1 (stereo not drawn) | 106%
10 | O=C(Nc1cccc(C(F)(F)F)c1)Nc1ccc(OCc2nnc(-c3ccccc3)o2)c(F)c1 | 31.9%
11 | NC(=O)c1c(NC(=O)c2ccc(OCC3CCCO3)cc2)sc2c1CCCC2 (stereo not drawn) | 105%
12 | CC(C)(C)OC(=O)N1C/C(=C\c2cccs2)C(=O)/C(=C/c2cccs2)C1 | 107%
13 | COc1ccc(-c2nnc(COc3ccc(NS(=O)(=O)c4ccc(OC)cc4)cc3F)o2)cc1 | 80.8%
14 | COc1ccc(/C=C2\C(=O)N(C(=O)c3csc(NC(C)=O)n3)N=C2C)cc1 | 108%
15 | NC(=O)c1c(NC(=O)c2ccc3c(c2)OCO3)sc2c1CCC(=O)C2 | 40%
16 | COc1ccc(OC)c(/C=C2\Oc3cc(OCCN4CCCC4)ccc3C2=O)c1 | 96.5%
17 | CCCCNc1nnc(-c2cc(-c3cc4ccccc4o3)nn2-c2ccccc2)o1 | 102%
18 | Nc1c(C(=O)Nc2cccc([N+](=O)[O-])c2)sc2nc3c(cc12)C(O)CCC3 (stereo not drawn) | 71.4%
19 | O=c1oc2c([nH]c3ccc4ccccc4c32)c2ccccc12 | 106%
20 | CCc1cccc(C)c1NC(=O)c1sc2nc3c(cc2c1N)C(=O)CCC3 | 14.2%

Row | Compound | growth
21 | C#CCN1C(=O)/C(=c2\sc3n(c2=O)C2C(NN=3)N(CC)C(=O)N2CC)c2ccccc21 (stereo not drawn) | 14.8%
22 | OCc1c(-c2ccccc2)nc2sccn12 | 109%
23 | C#CCN1C(=O)/C(=c2\sc3n(c2=O)NC2C(N=3)N(CC)C(=O)N2CC)c2ccccc21 (stereo not drawn) | 41%
24 | CSc1nc(-c2cc3ccccc3o2)cc(-c2ccc(Cl)cc2)c1C#N | 68.5%
25 | O=C1CCCCC=C1C[N+](=O)[O-] | 106%
26 | CCCCCCCCCCCCCCCCCCOc1cccc(CCOP(=O)(O)OCC[N+](C)(C)C)c1 | 95.9%
27 | CC[C@H](C)[C@@H]1NC(=O)[C@H]([C@@H](C)O)NC(=O)C(Cc2ccccc2)NC(=O)[C@@H]2CCCN2C(=O)C(C(C)C)NC(=O)C(Cc2ccccc2)NC(=O)CNC(=O)[C@@H]2CCCN2C1=O (stereo partly drawn) | 83.6%
28 | COc1cc(C2C3=C(COC3=O)Nc3c2ccc2c3CCCC2)cc2c1OCO2 (stereo not drawn) | -24.7% (active)
29 | FC(F)(F)c1cccc(-n2nnc3cnc(Nc4ccc(N5CCCCC5)cc4)nc32)c1 | 57.6%
30 | COc1cc(CCn2nnc3c(Nc4ccc(N5CCOCC5)cc4)ncnc32)cc(OC)c1 | 99.3%
31 | Nc1c(C(=O)Nc2cccc(Cl)c2Cl)sc2nc3c(cc12)C(=O)CCC3 | 96.2%
32 | COC(=O)c1ccc2nc(-c3cc4ccccc4n3C)n(CCCCOc3cc4c(cc3OC)C(=O)N3CCC[C@H]3C=N4)c2c1 | 22.1%
33 | O=Nc1c(-c2c(O)[nH]c3ccc([N+](=O)[O-])cc23)[nH]c2ccc(O)cc12 | 6.72% (active)
34 | Nc1nc(-c2cc3ccccc3o2)cc(=O)c(=O)[nH]1 | 108%
35 | COc1cc(-c2n[nH]nc2-c2ccc3c(c2)OCCO3)cc(OC)c1OC | 10%
36 | Nc1nc(Cl)c2c(ncn2Cc2ccc(CCl)cc2)n1 | 86.5%
37 | Cc1cc(Nc2nc(-c3ccncc3)nc3ccccc23)n[nH]1 | 79.7%
38 | O=C(Nc1cc(C(F)(F)F)cc(C(F)(F)F)c1)Nc1ccc(OCc2nnc(-c3ccc(Cl)cc3)o2)c(F)c1 | 23.8%
39 | CCN1C(=O)N(CC)C2Nn3c(s/c(=C\c4cccc(F)c4)c3=O)=NC21 (stereo not drawn) | 59.1%

system: K-562 leukemia; assay: as above; conditions: 10 µM unless noted

Row | Compound | growth
40 | CC(=O)Nc1nc(C(=O)N2N=C(C)/C(=C/c3cccs3)C2=O)cs1 | 102%
41 | COc1ccc(-c2nnc(COc3ccc(NC(=O)Nc4ccc(Cl)c(C(F)(F)F)c4)cc3F)o2)cc1 | 16.9%
42 | COc1ccc(OC)c(NC(=O)c2cc(S(=O)(=O)N3CCc4ccccc43)ccc2OC)c1 | 103%
43 | CC(C)(C)c1cc(-c2nc3ccc(N4CCN(CCO)CC4)cc3[nH]2)cc(C(C)(C)C)c1O | -24.2% (active)
44 | COc1cc2oc(-c3cccc(NC(=O)Nc4ccc5c(c4)OCO5)c3)cc(=O)c2c(OC)c1OC | 41.9%
45 | COc1ccc(NC(=O)/N=c2\oc3c(OC)cccc3cc2-c2cc3ccccc3[nH]2)cc1 | 86.3%
46 | CCN1C(=S)N(CC)C2Nn3c(s/c(=C4\C(=O)N(C)c5ccccc54)c3=O)=NC21 (stereo not drawn) | 12.8%
47 | COc1ccc(/C=C2\Oc3cc(OCCN4CCCC4)ccc3C2=O)c(OC)c1 | 2.26% (active)
48 | COc1ccc(C2CC(c3cccs3)=NN2c2ccc(S(=O)(=O)NC(=O)NCc3cccc(OC)c3)cc2)cc1 (stereo not drawn) | 111%
49 | O=C(Nc1cccc(C(F)(F)F)c1)Nc1ccc(OCc2nnc(-c3ccccc3)o2)c(F)c1 | 22.1%
50 | NC(=O)c1c(NC(=O)c2ccc(OCC3CCCO3)cc2)sc2c1CCCC2 (stereo not drawn) | 134%
51 | CC(C)(C)OC(=O)N1C/C(=C\c2cccs2)C(=O)/C(=C/c2cccs2)C1 | 75.8%
52 | COc1ccc(-c2nnc(COc3ccc(NS(=O)(=O)c4ccc(OC)cc4)cc3F)o2)cc1 | 55.8%
53 | COc1ccc(/C=C2\C(=O)N(C(=O)c3csc(NC(C)=O)n3)N=C2C)cc1 | 95.3%
54 | NC(=O)c1c(NC(=O)c2ccc3c(c2)OCO3)sc2c1CCC(=O)C2 | 1.31% (active)
55 | COc1ccc(OC)c(/C=C2\Oc3cc(OCCN4CCCC4)ccc3C2=O)c1 | 3.51% (active)
56 | CCCCNc1nnc(-c2cc(-c3cc4ccccc4o3)nn2-c2ccccc2)o1 | 83%
57 | Nc1c(C(=O)Nc2cccc([N+](=O)[O-])c2)sc2nc3c(cc12)C(O)CCC3 (stereo not drawn) | 17.6%
58 | O=c1oc2c([nH]c3ccc4ccccc4c32)c2ccccc12 | 124%
59 | CCc1cccc(C)c1NC(=O)c1sc2nc3c(cc2c1N)C(=O)CCC3 | 8.64% (active)

Row | Compound | growth
60 | C#CCN1C(=O)/C(=c2\sc3n(c2=O)C2C(NN=3)N(CC)C(=O)N2CC)c2ccccc21 (stereo not drawn) | 7.6% (active)
61 | OCc1c(-c2ccccc2)nc2sccn12 | 123%
62 | C#CCN1C(=O)/C(=c2\sc3n(c2=O)NC2C(N=3)N(CC)C(=O)N2CC)c2ccccc21 (stereo not drawn) | 3.27% (active)
63 | CSc1nc(-c2cc3ccccc3o2)cc(-c2ccc(Cl)cc2)c1C#N | 63.4%
64 | O=C1CCCCC=C1C[N+](=O)[O-] | 27.8%
65 | CCCCCCCCCCCCCCCCCCOc1cccc(CCOP(=O)(O)OCC[N+](C)(C)C)c1 | 116%
66 | CC[C@H](C)[C@@H]1NC(=O)[C@H]([C@@H](C)O)NC(=O)C(Cc2ccccc2)NC(=O)[C@@H]2CCCN2C(=O)C(C(C)C)NC(=O)C(Cc2ccccc2)NC(=O)CNC(=O)[C@@H]2CCCN2C1=O (stereo partly drawn) | 20.9%
67 | COc1cc(C2C3=C(COC3=O)Nc3c2ccc2c3CCCC2)cc2c1OCO2 (stereo not drawn) | 12.7%
68 | FC(F)(F)c1cccc(-n2nnc3cnc(Nc4ccc(N5CCCCC5)cc4)nc32)c1 | 67.3%
69 | COc1cc(CCn2nnc3c(Nc4ccc(N5CCOCC5)cc4)ncnc32)cc(OC)c1 | 44.4%
70 | Nc1c(C(=O)Nc2cccc(Cl)c2Cl)sc2nc3c(cc12)C(=O)CCC3 | 42.1%
71 | COC(=O)c1ccc2nc(-c3cc4ccccc4n3C)n(CCCCOc3cc4c(cc3OC)C(=O)N3CCC[C@H]3C=N4)c2c1 | 44.6%
72 | O=Nc1c(-c2c(O)[nH]c3ccc([N+](=O)[O-])cc23)[nH]c2ccc(O)cc12 | 20.9%
73 | Nc1nc(-c2cc3ccccc3o2)cc(=O)c(=O)[nH]1 | 103%
74 | COc1cc(-c2n[nH]nc2-c2ccc3c(c2)OCCO3)cc(OC)c1OC | 8.96% (active)
75 | Nc1nc(Cl)c2c(ncn2Cc2ccc(CCl)cc2)n1 | 117%
76 | Cc1cc(Nc2nc(-c3ccncc3)nc3ccccc23)n[nH]1 | 38.1%
77 | O=C(Nc1cc(C(F)(F)F)cc(C(F)(F)F)c1)Nc1ccc(OCc2nnc(-c3ccc(Cl)cc3)o2)c(F)c1 | 16.1%
78 | CCN1C(=O)N(CC)C2Nn3c(s/c(=C\c4cccc(F)c4)c3=O)=NC21 (stereo not drawn) | 26.8%
